The inhibition is the drop in the measured response relative to a control, in per cent.

The campaign covered roughly 360,000 compounds. About 2,800 (0.78%) were called active. What follows is part of a selection rich in actives, with near analogues and random picks from the rest. Unmarked numbers belong to inactive results. Rule as the data show it: active = inhibition above about 26%; inactive = the rest.

86 compounds from PubChem BioAssay AID602399 (Sanford-Burnham Center for Chemical Genomics, 2012) can be followed below.

For the assay, the system named is Nicotinate-nucleotide adenylyltransferase NadD (Staphylococcus aureus N315). As to the kind of experiment: S. aureus NadD enzyme activity blockers – biochemical, colorimetric, uHTS, primary screen (AID 602399). Particulars: purified NadD enzyme, colorimetric absorbance read-out; at 20 µM; stronger effect = higher value.
Regarding `Cc1c(Cl)c([N+](=O)[O-])nn1CCCC(=O)NC(C)c1ccccc1` (stereo unspecified), the inhibition is 1.25%.

For the compound `CNC(=S)NNC(=O)c1oc2nc(-c3ccccc3)cc(-c3ccco3)c2c1N`, the inhibition was 11.9%.

With `COC(=O)COc1ccc2c(c1C)O/C(=C\c1ccco1)C2=O`, the inhibition is -6.79%.

In the case of `CC(=O)Nc1ccc(S(=O)(=O)NC2(C(F)(F)F)C(=O)NC(C)=C2C#N)cc1` (stereo unspecified), the inhibition is -2.54%.

`CCCn1c(C(C)Nc2nc(-c3ccc(C)cc3)cs2)nc2cc(Cl)c(N3CCCCC3)cc21` (stereo unspecified): the inhibition is 30.3% (active).

For `Cc1ccc(C(=O)N(CN2CCCC2=O)c2ccc(F)cc2)cc1`, the inhibition is -3.99%.

Consider `CC1CCC2(CC1)NC(=O)N(CC(=O)c1cccn1C)C2=O` (stereo unspecified), for which the inhibition was -3.17%.

As to `CN(C)c1ccc(-n2cccc2/C=N/n2cnnc2)cc1`, the inhibition is -0.713%.

Consider `NC(=O)C1CC(=O)N(c2ccc(OCC(=O)NCc3ccccc3)cc2)C1` (stereo unspecified), for which the inhibition was 1.55%.

In the case of `CCN(CC)C(=O)c1sc2nc(-c3ccccc3)ccc2c1N`, the inhibition is 29.7% (active).

Regarding `Cc1noc(C)c1NC(=O)Nc1ccc2c(c1)C(=O)N([C@H](C)CO)C[C@H](C)[C@@H](CN(C)C(=O)Nc1ccc(C(F)(F)F)cc1)O2`, the inhibition was 3.74%.

As for `COc1ccccc1N(CC(=O)Nc1ccc(C)cc1Cl)S(=O)(=O)c1cccs1`, the inhibition was -10.3%.

For the compound `CCN(C(=O)CN1CCN(Cc2ccccc2)CC1)c1c(N)n(Cc2ccccc2)c(=O)[nH]c1=O`, the inhibition was -5.19%.

`CC1=CC(=O)C=CC1(C)C(Cl)(Cl)Cl` (stereo unspecified): the inhibition was 4.28%.

As to `Clc1cccc(-c2nc3nc4ccccc4nc3n2Cc2ccco2)c1`, the inhibition is -0.737%.

As for `Cc1cc(C(=O)N/N=C/c2ccc(O)c([N+](=O)[O-])c2)c(C)n1-c1ccc(F)cc1`, the inhibition was 33.3% (active).

Turning to `Cc1ccc(-c2nn(-c3ccccc3)cc2/C=C2\SC(=S)N(CCCCCC(=O)O)C2=O)o1`, the inhibition is 34.1% (active).

For the compound `COc1ccc(-c2nc3cnccn3c2NC(C)(C)CC(C)(C)C)cc1O`, the inhibition was -3.5%.

Take `CCCc1nc2c3ccccc3ccn2c1Cc1ccccc1C(F)(F)F`: the inhibition was 1.56%.

As to `O=S(=O)(NN=C1CCCCCCC1)c1ccc(Br)cc1`, the inhibition is -0.0867%.

Regarding `O=C(Nc1ccc(S(=O)(=O)Nc2nccs2)cc1)c1cc(-c2ccncc2)nc2ccccc12`, the inhibition was 52.3% (active).

As to `Cc1cccc(CCNS(=O)(=O)c2ccc3c(c2)NC(=O)CO3)c1`, the inhibition is -0.563%.

`O=C1CSC(=S)N1/N=C/c1ccc(O)c([N+](=O)[O-])c1`: the inhibition is 5.51%.

For the compound `COc1cccc2sc(NNC(=O)c3nc4ccccc4s3)nc12`, the inhibition was 36.6% (active).

With `O=C(COC(=O)/C=C/c1cccc(Cl)c1)NCCc1ccccc1`, the inhibition is -11.9%.

On to `CC(C)Oc1ccc(CCc2nnc(SCC(=O)O)n2-c2ccccc2)cc1`, for which the inhibition is -4.23%.

As to `CCCCc1cc(=O)oc2c(C)c(OCC(=O)N3CCC(C(N)=O)CC3)ccc12`, the inhibition was -1.4%.

Turning to `CS(=O)(=O)c1ccc2c(c1)SC1=NC(=O)/C(=C/c3ccco3)C(=N)N12`, the inhibition is 35% (active).

With `C/C=C(/C)C(=O)OC1Cc2c(ccc3ccc(=O)oc23)OC1(C)C` (stereo unspecified), the inhibition was -4.64%.

On to `C[C@H]1COC(=O)[C@H](CC(=O)OC(C)(C)C)C/C=C\C[C@@H](CC(=O)N[C@H](CO)Cc2ccccc2)C(=O)N1`, for which the inhibition was -1.24%.

As for `COC(=O)CSc1nc2c(c(C3CC=CCC3)c1C#N)CCC2` (stereo unspecified), the inhibition was -1.38%.

As to `COc1cc(C)c(C(C)C)cc1S(=O)(=O)n1ccnc1`, the inhibition is -1.45%.

Regarding `Cc1ccc(Cn2c(C)nc3c(c2=O)c2nc4ccccc4nc2n3Cc2ccco2)cc1`, the inhibition was 49% (active).

For the compound `CC(=O)c1ccc(N2C(=NC(=O)C(C)C)SC3CS(=O)(=O)CC32)cc1` (stereo unspecified), the inhibition was -3.55%.

Turning to `Cc1ccc2sc(NNC(=O)c3ccc4c(c3)OCCO4)nc2c1C`, the inhibition is 11.1%.

With `C/C(N)=C(/C#N)C(=O)COC(=O)C1CCN(C(=O)c2ccc(Cl)cc2)CC1`, the inhibition is -7.06%.

Consider `CC(C)(C)c1cc(P(=O)(c2ccccc2)c2ccccc2)ccc1O`, for which the inhibition is -3.61%.

As to `COC(=O)c1cc(Oc2ccc(S(=O)(=O)N3CCOCC3)cc2[N+](=O)[O-])cc(C(=O)OC)c1`, the inhibition is 1.67%.

In the case of `S=c1[nH]nc(NCCc2ccccc2)s1`, the inhibition was 6.24%.

Consider `CCNc1nc(N)nc(Oc2ccc(OCC)nn2)n1`, for which the inhibition is -1.59%.

For `O=C(Nc1ccccc1)c1cc2ccccc2[nH]1`, the inhibition was 1.14%.

Regarding `O=C(N/N=C/c1ccoc1)c1ccc(Cl)cc1Cl`, the inhibition was -0.584%.

In the case of `Cc1[nH]c2ccccc2c1SCC(=O)Nc1nccs1`, the inhibition was -2.1%.

With `COc1cc(C2c3cc4c(cc3C(O)C3COC(=O)C23)OCO4)cc(OC)c1OC` (stereo unspecified), the inhibition was 0.207%.

For the compound `N#CNC1=NCN(CCc2ccccc2)CN1`, the inhibition is 3.37%.

On to `CCCCCCC(=O)Nc1nc(C)c(-c2csc(Nc3cccc(OC)c3)n2)s1`, for which the inhibition is 17.7%.

As to `COc1ccc(OC)c(C(=O)c2coc3ccc(O)c(CN4CCOCC4)c23)c1`, the inhibition is 36.3% (active).

Take `COc1ccc(C2CC(c3ccccc3)=NN2C(=O)CSc2nccc(=O)[nH]2)cc1` (stereo unspecified): the inhibition is 9.94%.

Turning to `COc1ccc(C(=O)N2CCCCC2c2cc(C(=O)Nc3ccc(F)c(Cl)c3)no2)cc1` (stereo unspecified), the inhibition was 2.01%.

For `CN(C)Cc1c(C(=O)N/N=C/c2ccccc2OCc2ccc(F)cc2)nnn1-c1nonc1N`, the inhibition is 5.11%.

Consider `N#CCC(=O)Nc1ccc(C(=O)OCC(=O)Nc2sc3c(c2C#N)CCCC3)cc1`, for which the inhibition is 32.6% (active).

For `CCC1C(C#N)=C(SC)NC2=C1C(=O)CC(C)(C)C2` (stereo unspecified), the inhibition is 0.666%.

For the compound `O=C1N(Cc2ccc3c(c2)OCO3)c2ccccc2C1(O)c1c[nH]c2ccccc12` (stereo unspecified), the inhibition is 34.1% (active).

Take `COc1ccc(N2CCN(c3ccc([N+](=O)[O-])nc3)CC2)cc1`: the inhibition is 1.06%.

As to `CC(C)c1nnc(NC(=O)CCC(=O)N2CCN(c3cccc(Cl)c3)CC2)s1`, the inhibition is 1.72%.

Turning to `O=C(CSc1nnc(-c2cnccn2)n1Cc1ccco1)c1ccc(Cl)c(Cl)c1`, the inhibition is 10.3%.

Regarding `O=C(N/N=C/c1cccc(OC(=O)c2ccc([N+](=O)[O-])cc2)c1)c1cccnc1`, the inhibition is -12.9%.

For the compound `CC(=O)c1c(C)[nH]c(C(=O)OCC(=O)Nc2sc3c(c2C#N)CCCC3)c1C`, the inhibition was 6.3%.

Take `COc1ccc(-c2ccc3[nH]c4c(c3c2)CCN2C[C@H]3[C@H](C)ON(C)[C@H]3C[C@@H]42)cc1`: the inhibition was -7.97%.

`COCCN(C(=O)C(C)N1C(=O)c2ccccc2C1=O)c1c(N)n(CC(C)C)c(=O)[nH]c1=O` (stereo unspecified): the inhibition is 0.415%.

As to `CN(CC(=O)N1CCN(c2ccccc2)CC1)S(=O)(=O)c1cccs1`, the inhibition is -2.17%.

On to `Nc1ccc(Cl)c(S(=O)(=O)Nc2ccccc2Cl)c1`, for which the inhibition was 6.19%.

`CC(=O)c1c(C)n([O-])c2ccccc2[n+]1=O`: the inhibition was 4.16%.

As for `Cc1ccsc1/C=N/n1c(=S)[nH]nc(C)c1=O`, the inhibition was 1.04%.

With `CCCN(CCC)c1ccc(C(O)c2nnc(-c3ccccc3)o2)cc1` (stereo unspecified), the inhibition was 3.67%.

`O=C1NC(O)CCN1C1CC(O)C(CO)O1` (stereo unspecified): the inhibition is -1.72%.

With `O=C(NNc1c2ccccc2nc2ccccc12)c1cc2ccccc2cc1O`, the inhibition was 50.6% (active).

In the case of `CCOC(=O)c1ccc(NC(=O)c2c(N)n(C)c(=O)[nH]c2=O)cc1`, the inhibition was -3.34%.

In the case of `O=C(CCc1ccccc1)NNc1ccc(F)cc1`, the inhibition was -2.34%.

As to `CCOc1ccc2[nH]c(=O)c(CN(Cc3nnnn3CCc3ccccc3)CC3CCCO3)cc2c1` (stereo unspecified), the inhibition was 0.283%.

In the case of `CC(=O)c1ccc(Nc2nc(C(N)c3ccccc3Cl)cs2)cc1` (stereo unspecified), the inhibition was -4.95%.

In the case of `S=c1[nH]nc(-c2cccs2)n1/N=C/c1cn(-c2ccccc2)nc1-c1ccc(Cl)cc1`, the inhibition was 32.6% (active).

`COc1ccc([N+](=O)[O-])cc1NC(=O)CC1SC(=Nc2cccc(C)c2C)N(/N=C(\C)c2ccc(C)cc2)C1=O` (stereo unspecified): the inhibition is 26.7% (active).

`Brc1cnc(N2CCCC2)nc1N1CCCCC1`: the inhibition is -5%.

As to `CC(C)Oc1c(Br)cc(Br)cc1/C=N/NC(N)=S`, the inhibition was 6.4%.

As for `Cc1cc(C)n2nc(C(=O)Nc3cccc(S(=O)(=O)N4CCOCC4)c3)nc2n1`, the inhibition was -1.81%.

Consider `CN(c1ccccn1)c1ncnc2[nH]ncc12`, for which the inhibition was -2.6%.

As for `O=C(Cc1ccc(-n2c(=O)[nH]c3ccccc3c2=O)cc1)N1CCN(c2cccc(Cl)c2)CC1`, the inhibition is 6.86%.

For the compound `O=C(COC(=O)CCCNC(=O)c1ccc(Cl)cc1)Nc1cc(Cl)ccc1Cl`, the inhibition was -4.1%.

For the compound `N#Cc1cc([N+](=O)[O-])ccc1Oc1cccc(/C=N/NC(=O)c2ccc(Cl)cc2)c1`, the inhibition is 19.4%.

As to `CC(C)C(=O)Nc1c2c(nn1-c1ccccc1)CSC2`, the inhibition is -1.75%.

For `COc1ccc2[nH]c(=O)c(CN(Cc3nnnn3CCc3ccccc3)CC3CCCO3)cc2c1` (stereo unspecified), the inhibition is 14.2%.

`CCOCCCN1C(=O)C2C(C(=O)Nc3ccc(OCC)cc3)C3C=CC2(O3)C1C(=O)NC1CCCCC1` (stereo unspecified): the inhibition was -6.7%.

As to `Cc1ccc(NC(=O)c2sc3nc(N)c(C#N)cc3c2N)cc1`, the inhibition was 12.7%.

Consider `Cc1ccc(Cl)cc1N1CCN(C(=O)c2cccc3c(=O)c(C)c(-c4ccccc4)oc23)CC1`, for which the inhibition is 4.56%.

With `Cc1cc(C)cc(N(CC(=O)Nc2c(C)n(C)n(-c3ccccc3)c2=O)S(C)(=O)=O)c1`, the inhibition is 0.515%.
